Assay results taken from PubChem BioAssay (NCATS).
Inconclusive results are not listed. Activity calls are given as the source filed them. Unless noted, calls follow the shape of the dose curve; as a rule, active = well fitted curve in the direction sought with a large enough effect; inconclusive = small, poorly fitted or top-dose-only effect, or another doubt; inactive = no such curve, though single readings can be large; an effect the other way counts as inactive or inconclusive.

Legend:
[1] = Cell Viability - BJ (AID 421; calls by dose curve;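 also: potency is read from the fitted curve at half-maximal effect; cells exposed to compound for 40 hours at 37 °C before readout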); details: BJ fibroblast viability, qHTS
Procedure, shortened: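 Luminescent ATP signal (CellTiter-Glo, 20 min at room temperature) served as the read-out of viable BJ cells after 40 hours of compound treatment. Responses were scaled between DMSO and 100 uM tamoxifen, and AC50 values were obtained by Hill modeling.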

[2] = Cell Viability - Jurkat (AID 426;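 active = dose-dependent loss of cell ATP signal giving a full or clear fitted curve, ranked by lower potency value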; also: potency is read from the fitted curve at half-maximal effect); details: qHTS
Procedure, shortened: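 Seed 5000 Jurkat E6-1 cells/well; add compound; incubate 40 hr at 37 °C; add CellTiter-Glo; wait 20 min at room temperature; read luminescence. Fit concentration-response with Hill equation for AC50.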

[3] = Cell Viability - Hek293 (AID 427;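 active = compounds whose dose-response curve shows a full or clear partial loss of cell viability, called from curve shape rather than a numeric limit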;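 also: potency is read from the fitted curve at half-maximal effect; cells exposed to compound for 40 hours at 37 °C before reading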); details: qHTS
Procedure, shortened: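 Luminescent ATP read-out (CellTiter-Glo, 20 min RT) after 40 hr compound exposure at 37 °C in complete medium. Signal normalized to DMSO (basal) and 100 uM tamoxifen (100% inhibition); concentration-response fitted with the standard Hill equation to give AC50.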

[4] = Cell Viability - HepG2 (AID 433; calls by dose curve;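 also: potency is read from the fitted curve at half-maximal effect; potency for ATP loss meaning cytotoxicity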); details: qHTS
Procedure, shortened: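 HepG2 hepatocellular carcinoma cells (1500/well) were treated with compounds for 40 h at 37 °C in complete medium; intracellular ATP was read by CellTiter-Glo luminescence. Data were normalized to DMSO and 100 uM tamoxifen, and AC50 came from Hill fits.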

[5] = Cell Viability - MRC5 (AID 434; calls by dose curve;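 also: potency is read from the fitted curve at half-maximal effect; potency reflects cytotoxicity seen as loss of intracellular ATP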); details: MRC5 lung fibroblast viability, qHTS
Procedure, shortened: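 MRC5 normal human lung fibroblasts, 1500 cells/well, exposed to compound for 40 hr at 37 C. Cellular ATP was read by CellTiter-Glo luminescence; data normalized to DMSO and 100 uM tamoxifen, with AC50 from Hill fits.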

[6] = Cell Viability - SK-N-SH (AID 435; calls by dose curve;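 also: potency is read from the fitted curve at half-maximal effect; compound exposure lasted 40 h at 37 °C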); details: SK-N-SH neuroblastoma cell viability qHTS
Procedure, shortened: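 SK-N-SH human neuroblastoma cells (1500/well) were exposed to compounds in complete medium for 40 h at 37 °C, and intracellular ATP was then measured by CellTiter-Glo luminescence. AC50 was taken from Hill fits, normalized to DMSO and 100 uM tamoxifen.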

[7] = target: Mitogen-activated protein kinase 10 (Mus musculus) (UniProt Q61831); assay: JNK3 AlphaScreen Assay (AID 530; active = well fitted curve in either direction with a large enough effect, not every such curve was filed as active;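 also: kinase came from lysate of stimulated human HepG2 cells; signal reports phosphorylation of biotinylated GST-cJun 1-79 at Ser73 with 10 µM ATP; % is scaled to controls: 0 for no effect and ±100 for the full control effect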); details: JNK3 lysate, c-Jun phosphorylation; series mostly up to 57.1 µM
Procedure, shortened: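 qHTS format: compounds tested as titrations against IL-1beta/TNF-alpha-activated HepG2 lysate JNK3 with biotin-GST-cJun substrate and 10 uM ATP at room temperature. Loss of anti-phospho-cJun AlphaScreen signal indicates inhibition.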

[8] = Cell Viability - N2a (AID 540); details: N2a mouse neuroblastoma cell viability; activity change, negative = cytotoxicity: at 92.2 µM (top of the series);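 also: plate controls were DMSO alone for no effect and tamoxifen control for full effect; nearly all actives have a fitted effect of over 45% in size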
Procedure, shortened: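 First, 1500 N2a cells per well incubate 5 hr at 37 °C; next, compounds are added and incubated 40 hr at 37 °C; finally CellTiter-Glo is added and luminescence read after 20 min, with AC50 derived by Hill modeling.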

[9] = Cell Viability - NIH 3T3 (AID 541); details: NIH 3T3 cell viability, qHTS; activity change, negative = cytotoxicity: at 92.2 µM (top of the series);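 also: plate controls were DMSO alone for no effect and tamoxifen positive control for full effect; nearly all actives have a fitted effect of over 25% in size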
Procedure, shortened: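 AC50 values reflect concentration-dependent loss of intracellular ATP in NIH 3T3 cells after 40 hr treatment in complete culture medium, quantified by luciferase-based luminescence.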

[10] = Cell Viability - HUV-EC-C (AID 542); details: HUV-EC-C endothelial cell viability, qHTS; series mostly up to 92.2 µM; also: % is scaled to controls: 0 for no effect and ±100 for the full control effect; nearly all actives have a fitted effect of over 35% in size
Procedure, shortened: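 Decrease in cellular ATP, quantified by luciferase luminescence, reflects toxicity in normal human vascular endothelial HUV-EC-C cells given compound for 40 hr in complete culture medium. Values are AC50s from concentration-response curves.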

[11] = Cell Viability - H-4-II-E (AID 543); details: H-4-II-E rat hepatoma viability; series mostly up to 92.2 µM; also: % is scaled to controls: 0 for no effect and ±100 for the full control effect; nearly all actives have a fitted effect of over 35% in size
Procedure, shortened: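 Here, cytotoxicity is measured in the rat hepatoma line H-4-II-E as loss of intracellular ATP after 40 hr compound treatment, detected by luciferase luminescence.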

[12] = Cell Viability - Renal Proximal Tubule (AID 545); details: renal proximal tubule cells viability, primary cells of rat origin; series mostly up to 91.7 µM; also: nearly all actives have a fitted effect of over 40% in size
Procedure, shortened: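 Primary rat renal proximal tubule cells (1000/well) were treated with compounds for 40 hr at 37 °C in complete medium. Intracellular ATP was measured by CellTiter-Glo luminescence, and AC50 values came from Hill-equation fits of concentration-response data.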

[13] = Cell Viability - Mesenchymal (AID 546); details: mesenchymal cells viability, qHTS; series mostly up to 91.7 µM;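 also: cells exposed to compound for 40 hours before reading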
Procedure, shortened: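 Human kidney mesenchymal cells from normal renal glomeruli, 1000 cells/well, rested 5 hr at 37 °C, then treated 40 hr at 37 °C in complete medium. Cellular ATP read by CellTiter-Glo luminescence; AC50 from Hill-equation fits.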

[14] = Cellular Toxicity (caspase-3) HepG2 (AID 654); details: HepG2 caspase-3 activation, luminescence; series mostly up to 92.2 µM;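 also: cells exposed to compound for 16 hours before reading; 0% = DMSO alone and 100% = caspase signal from 100 µM tamoxifen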
Procedure, shortened: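 qHTS, HepG2, 1500 cells/well, complete medium; cpd 16 h 37 °C; Caspase-Glo 3/7, 20 min RT; lum. Norm: DMSO vs 100 uM tamoxifen; AC50 Hill fit.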

[15] = Cellular Toxicity (caspase-3) Jurkat (AID 655); details: Jurkat caspase-3 activation, luminescence; caspase-3 activation: at 92.2 µM (top of the series), DMSO = 0%, tamoxifen = 100%;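 also: cells exposed to compound for 16 h at 37 °C before reading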
Procedure, shortened: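 Jurkat cells (5000/well) in complete medium were treated with compounds for 16 hr at 37 °C, then Caspase-Glo 3/7 luminescence was read after 20 min at room temperature. Data normalized to DMSO (basal) and 100 uM tamoxifen (100%); AC50 from Hill fit.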

[16] = Cellular Toxicity (caspase-3) HUV-EC-C (AID 656); details: HUV-EC-C cells, caspase-3 activation (apoptosis), vehicle = 0, 100 µM tamoxifen = 100%; series mostly up to 92.2 µM
Procedure, shortened: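 HUV-EC-C endothelial cells, 1000/well, were pre-incubated 5 hr at 37°C, then exposed to compounds for 16 hr at 37°C. Caspase-Glo 3/7 luminescence was read after 20 min at room temperature. AC50 came from Hill fits, normalized to DMSO and 100 uM tamoxifen.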

[17] = Cellular Toxicity (caspase-3) SHSY5Y (AID 657); details: SH-SY5Y caspase-3 activation, DMSO zero, 10 µM staurosporine = 100%; series mostly up to 91.7 µM
Procedure, shortened: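 SH-SY5Y human neuroblastoma cells (1500/well) were treated with compounds for 16 h at 37 °C, then Caspase-Glo 3/7 luminescence was read after 1 h at room temperature. Data normalized to DMSO and 10 uM staurosporine; AC50 from Hill fits.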

[18] = Cellular Toxicity (caspase-3) BJ (AID 658); details: BJ fibroblasts, luminescence, normalized: DMSO 0%, staurosporine 100%; series mostly up to 91.7 µM
Procedure, shortened: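 BJ human foreskin fibroblasts, 1000 cells/well, treated 16 hours at 37 °C in complete medium; caspase 3/7 activity by Caspase-Glo luminescence after 1 hr at room temperature. Normalized to DMSO and 10 uM staurosporine; AC50 from Hill fits.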

[19] = Cellular Toxicity (caspase-3) MRC-5 (AID 659); details: MRC-5 cells, luminescence, normalized: DMSO 0%, 10 µM staurosporine 100%; series mostly up to 91.7 µM
Procedure, shortened: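 MRC-5 human normal lung fibroblasts, 1500 cells/well, treated 16 h at 37 °C in complete medium. Caspase 3/7 measured by Caspase-Glo luminescence after 1 h at room temperature. Normalized to DMSO and 10 uM staurosporine; AC50 from Hill fit.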

[20] = Cell Viability - SH-SY5Y (AID 544); details: SH-SY5Y neuroblastoma cell viability; viability change, negative = cytotoxic: at 92.2 µM (top of the series); also: nearly all actives have a fitted effect of over 55% in size
Procedure, shortened: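 Cytotoxicity is scored as a concentration-dependent fall in intracellular ATP in human SH-SY5Y cells treated 40 hr in complete culture medium. Potency is expressed as AC50 from a Hill equation fit.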

CC(=O)Nc1ccccc1C
inactive: Potency [1] > 92 µM | Potency [2] > 92 µM | Potency [3] > 92 µM | Potency [4] > 92 µM | Potency [5] > 92 µM | Potency [6] > 92 µM | outcome [7] | activity change, negative = cytotoxicity [8] 2.99% | Potency [9] | Potency [10] | Potency [11] | Potency [12] | Potency [13] | Potency [14] | caspase-3 activation [15] 1.08% | outcome [16] | outcome [17] | outcome [18] | outcome [19]

NCCCCCCN
inactive: Potency [1] > 92 µM | Potency [2] > 92 µM | Potency [3] > 92 µM | Potency [4] > 92 µM | Potency [5] > 92 µM | Potency [6] > 92 µM | outcome [7] | activity change, negative = cytotoxicity [8] -4.05% | Potency [9] | Potency [10] | Potency [20] | Potency [12] | Potency [13] | Potency [14] | caspase-3 activation [15] -1.28% | outcome [16] | outcome [17] | outcome [18] | outcome [19]

CC#N
inactive: Potency [1] > 92 µM | Potency [2] > 92 µM | Potency [3] > 92 µM | Potency [4] > 92 µM | Potency [5] > 92 µM | Potency [6] > 92 µM | outcome [7] | activity change, negative = cytotoxicity [8] 0.749% | Potency [9] | Potency [10] | Potency [20] | Potency [12] | Potency [13] | Potency [14] | caspase-3 activation [15] 1.05% | outcome [16] | outcome [17] | outcome [18] | outcome [19]

O=Cc1ccc(Cl)cc1
inactive: Potency [1] > 92 µM | Potency [2] > 92 µM | Potency [3] > 92 µM | Potency [4] > 92 µM | Potency [5] > 92 µM | Potency [6] > 92 µM | outcome [7] | activity change, negative = cytotoxicity [8] -2.43% | Potency [9] | Potency [10] | Potency [11] | Potency [20] | Potency [13] | Potency [14] | outcome [16] | outcome [17] | outcome [18] | outcome [19]

Nc1cc(Cl)c(N)c(Cl)c1
inactive: Potency [1] > 92 µM | Potency [2] > 92 µM | Potency [3] > 92 µM | Potency [4] > 92 µM | Potency [5] > 92 µM | Potency [6] > 92 µM | outcome [7] | activity change, negative = cytotoxicity [8] -5.31% | Potency [9] | Potency [10] | Potency [11] | Potency [12] | Potency [13] | Potency [14] | caspase-3 activation [15] 3.71% | outcome [16] | outcome [17] | outcome [18] | outcome [19]

NC(N)=S
inactive: Potency [1] > 92 µM | Potency [2] > 92 µM | Potency [3] > 92 µM | Potency [4] > 92 µM | Potency [5] > 92 µM | Potency [6] > 92 µM | outcome [7] | activity change, negative = cytotoxicity [8] 7.78% | Potency [9] | Potency [10] | Potency [20] | Potency [12] | Potency [13] | Potency [14] | caspase-3 activation [15] 0.321% | outcome [16] | outcome [17] | outcome [18] | outcome [19]

Nc1nc2ccccc2[nH]1
inactive: Potency [1] > 92 µM | Potency [2] > 92 µM | Potency [3] > 92 µM | Potency [4] > 92 µM | Potency [5] > 92 µM | Potency [6] > 92 µM | outcome [7] | activity change, negative = cytotoxicity [8] -3.92% | Potency [9] | Potency [10] | Potency [20] | Potency [12] | Potency [13] | Potency [14] | outcome [16] | outcome [17] | outcome [18] | outcome [19]

Nc1ccc([N+](=O)[O-])c(N)c1
inactive: Potency [1] > 92 µM | Potency [2] > 92 µM | Potency [3] > 92 µM | Potency [4] > 92 µM | Potency [5] > 92 µM | Potency [6] > 92 µM | outcome [7] | activity change, negative = cytotoxicity [8] 0.888% | Potency [9] | Potency [10] | Potency [20] | Potency [12] | Potency [13] | Potency [14] | outcome [16] | outcome [17] | outcome [18] | outcome [19]

CC=C(Cl)Cl
inactive: Potency [1] > 92 µM | Potency [2] > 92 µM | Potency [3] > 92 µM | Potency [4] > 92 µM | Potency [5] > 92 µM | Potency [6] > 92 µM | outcome [7] | activity change, negative = cytotoxicity [8] -2.96% | Potency [9] | Potency [10] | Potency [20] | Potency [12] | Potency [13] | Potency [14] | outcome [16] | outcome [17] | outcome [18] | outcome [19]

C=CCCC
inactive: Potency [1] > 92 µM | Potency [2] > 92 µM | Potency [3] > 92 µM | Potency [4] > 92 µM | Potency [5] > 92 µM | Potency [6] > 92 µM | outcome [7] | activity change, negative = cytotoxicity [8] 1.78% | Potency [9] | Potency [10] | Potency [20] | Potency [12] | Potency [13] | Potency [14] | caspase-3 activation [15] -0.379% | outcome [16] | outcome [17] | outcome [18] | outcome [19]

CCCCCO
inactive: Potency [1] > 92 µM | Potency [2] > 92 µM | Potency [3] > 92 µM | Potency [4] > 92 µM | Potency [5] > 92 µM | Potency [6] > 92 µM | outcome [7] | activity change, negative = cytotoxicity [8] 3.49% | Potency [9] | Potency [10] | Potency [11] | Potency [12] | Potency [13] | Potency [14] | caspase-3 activation [15] -0.274% | outcome [16] | outcome [17] | outcome [18] | outcome [19]
